Measured values taken from PubChem BioAssay (NCI).
The panel holds about 79,000 compounds, 15% with a hit somewhere; the sample as a whole holds those more often. Activity calls are given as the source filed them. No stated cut-off is given here; in the data, active means growth inhibition above about 70%; inactive means the rest.

Legend:
[1] = NCI Yeast Anticancer Drug Screen. Data for the wt2 strain (AID 169);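 further: 0% = growth of vehicle-treated yeast cultures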; details: S. cerevisiae wt2 strain growth inhibition, hits give high values
Procedure, shortened: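 Inhibition of yeast growth was determined after compound treatment, normalised to controls receiving only vehicle.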

[2] = NCI Yeast Anticancer Drug Screen. Data for the mlh1 strain (AID 171);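 further: 0% = growth of vehicle-treated control cultures of the same strain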; details: S. cerevisiae mlh1 strain growth inhibition, hits give high values
Procedure, shortened: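 Vehicle-normalised growth inhibition of a repair- or checkpoint-altered yeast strain following compound treatment.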

[3] = NCI Yeast Anticancer Drug Screen. Data for the sgs1 strain (AID 173);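 further: 0% = growth of vehicle-only control cultures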; details: S. cerevisiae sgs1 mutant, hits give high values
Procedure, shortened: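 Screen format: yeast with repair or checkpoint alterations, compound exposure, growth read relative to vehicle.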

[4] = NCI Yeast Anticancer Drug Screen. Data for the mlh1 rad18 strain (AID 175); details: S. cerevisiae mlh1 rad18 strain growth inhibition, hits give high values
Procedure, shortened: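 Vehicle-treated cultures served as the reference for growth inhibition in a yeast strain carrying DNA damage repair alterations exposed to each compound.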

[5] = NCI Yeast Anticancer Drug Screen. Data for the rad18 strain (AID 177); details: S. cerevisiae rad18 mutant growth inhibition, hits give high values
Procedure, shortened: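 Test articles were incubated with altered yeast defective in DNA damage repair. Results are given as inhibition of growth versus vehicle.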

[6] = NCI Yeast Anticancer Drug Screen. Data for the rad52 strain (AID 147);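 further: 0% = growth of vehicle-treated control cultures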; details: S. cerevisiae rad52 mutant growth inhibition, hits give high values
Procedure, shortened: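 Vehicle-treated cultures served as the reference for growth inhibition of compound-exposed yeast bearing a DNA repair mutation.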

[7] = NCI Yeast Anticancer Drug Screen. Data for the wt1 strain (AID 149);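 further: 0% = growth of vehicle-treated wt1 cultures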; details: S. cerevisiae wt1 strain (SPY 50644) growth inhibition, hits give high values
Procedure, shortened: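 Growth inhibition read against vehicle controls after compound exposure of the wt1 yeast strain.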

[8] = NCI Yeast Anticancer Drug Screen. Data for the rad50EPP+ strain (AID 151);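 further: 0% = growth of vehicle-treated control cultures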; details: S. cerevisiae rad50 mutant strain, hits give high values
Procedure, shortened: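 In this screen, rad50EPP+ yeast were exposed to compounds. Growth inhibition was scored against vehicle-treated controls.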

[9] = NCI Yeast Anticancer Drug Screen. Data for the mgt1 strain (AID 153); details: S. cerevisiae mgt1 mutant growth inhibition, hits give high values
Procedure, shortened: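 mgt1 strain exposed; growth vs vehicle control recorded as inhibition.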

[10] = NCI Yeast Anticancer Drug Screen. Data for the rad50 strain (AID 155);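 further: 0% = growth of vehicle-only cultures of the same strain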; details: S. cerevisiae rad50 strain growth inhibition, hits give high values
Procedure, shortened: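 Readout: growth inhibition relative to vehicle-treated cultures. Compound exposure was carried out in a genetically defined yeast strain deficient in DNA damage repair.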

[11] = NCI Yeast Anticancer Drug Screen. Data for the mec2-1 strain (AID 157); details: S. cerevisiae mec2-1 strain, hits give high values
Procedure, shortened: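 Vehicle-treated cultures served as reference for growth inhibition of compound-exposed mec2-1 yeast.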

[12] = NCI Yeast Anticancer Drug Screen. Data for the rad14 strain (AID 159);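 further: 0% = growth of vehicle-treated control cultures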; details: S. cerevisiae rad14 strain growth inhibition, hits give high values
Procedure, shortened: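 Growth inhibition vs vehicle controls; genetically altered yeast strain (DNA damage repair defect) treated with test compounds.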

[13] = NCI Yeast Anticancer Drug Screen. Data for the sgs1 mgt1 strain (AID 161);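 further: 0% = growth of cultures given vehicle only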; details: S. cerevisiae sgs1 mgt1 strain, hits give high values
Procedure, shortened: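 Read-out: growth inhibition vs vehicle controls. Cells: mutant yeast strain deficient in DNA damage repair.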

[14] = NCI Yeast Anticancer Drug Screen. Data for the CLN2oe strain (AID 163);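 further: 0% = growth of vehicle-only control cultures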; details: S. cerevisiae CLN2oe strain, hits give high values
Procedure, shortened: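 Inhibition relative to vehicle-treated yeast is reported. Cells: strain with genetic alteration in cell-cycle control, grown with compound.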

[15] = NCI Yeast Anticancer Drug Screen. Data for the cln2 rad14 strain (AID 165);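 further: 0% = growth equal to vehicle treated cultures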; details: S. cerevisiae cln2 rad14 strain, hits give high values
Procedure, shortened: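 Each compound was tested on cln2 rad14 yeast. Inhibition of growth was calculated against vehicle-exposed controls.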

[16] = NCI Yeast Anticancer Drug Screen. Data for the bub3 strain (AID 167); details: S. cerevisiae bub3 mutant strain, hits give high values
Procedure, shortened: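 Readout: yeast growth inhibition, expressed relative to vehicle-only wells. The test organism is a mutant strain from a panel with lesions in DNA repair or checkpoint genes.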

[17] = at 5.0 µM (retest, dose inferred, filed as 0.5)
[18] = at 50.0 µM (retest, dose inferred, filed as 5.0)

Measured: growth inhibition

CC1(C)CC(=O)C(C(=O)Nc2cccs2)=C(O)C1
active: [1]; at 100.0 µM 99% | [2]; at 33.0 µM 92% | [2]; at 100.0 µM 99% | [3]; at 33.0 µM 88% | [3]; at 100.0 µM 99% | [4]; at 50.0 µM 90.4% | [5]; at 100.0 µM 99%
inactive: [1]; at 1.2 µM 4% | [1]; at 3.7 µM 14% | [1]; at 11.0 µM 17% | [1]; at 33.0 µM 60% | [2]; at 1.2 µM 1% | [2]; at 3.7 µM 4% | [2]; at 11.0 µM 30% | [3]; at 1.2 µM 8% | [3]; at 3.7 µM 23% | [3]; at 11.0 µM 38% | [4]; [17] -36% | [4]; [18] 2% | [5]; at 1.2 µM 1% | [5]; at 3.7 µM 1% | [5]; at 11.0 µM 7% | [5]; at 33.0 µM 48%

N#CSCC1COc2ccccc2O1 (centres undefined)
active: [6]; at 33.0 µM 72% | [6]; at 100.0 µM 98% | [7]; at 100.0 µM 97% | [8]; at 33.0 µM 83% | [8]; at 100.0 µM 97% | [9]; at 100.0 µM 97% | [10]; at 33.0 µM 86% | [10]; [18] 89% | [10]; at 50.0 µM 88.4% | [10]; at 100.0 µM 98% | [11]; at 33.0 µM 87% | [11]; [18] 91% | [11]; at 50.0 µM 90.8% | [11]; at 100.0 µM 97% | [12]; at 100.0 µM 98% | [13]; at 50.0 µM 90.6% | [14]; at 33.0 µM 70% | [14]; at 100.0 µM 98% | [15]; [18] 85% | [15]; at 50.0 µM 85.3% | [16]; at 33.0 µM 87% | [16]; [18] 94% | [16]; at 50.0 µM 90.9% | [16]; at 100.0 µM 98% | [1]; at 100.0 µM 96% | [2]; at 33.0 µM 77% | [2]; at 100.0 µM 97% | [3]; at 33.0 µM 73% | [3]; at 100.0 µM 97% | [4]; [18] 94% | [4]; at 50.0 µM 88.2% | [5]; at 33.0 µM 91% | [5]; at 100.0 µM 98%
inactive: [6]; at 1.2 µM -43% | [6]; at 3.7 µM -47% | [6]; at 11.0 µM -26% | [7]; at 1.2 µM -49% | [7]; at 3.7 µM -49% | [7]; at 11.0 µM -28% | [7]; at 33.0 µM 54% | [8]; at 1.2 µM -28% | [8]; at 3.7 µM -18% | [8]; at 11.0 µM -5% | [9]; at 1.2 µM -25% | [9]; at 3.7 µM -23% | [9]; at 11.0 µM -9% | [9]; at 33.0 µM 68% | [10]; at 1.2 µM -1% | [10]; at 3.7 µM 1% | [10]; [17] -5% | [10]; at 11.0 µM 8% | [11]; at 1.2 µM -21% | [11]; at 3.7 µM -33% | [11]; [17] -27% | [11]; at 11.0 µM -5% | [12]; at 1.2 µM -20% | [12]; at 3.7 µM -12% | [12]; at 11.0 µM -16% | [12]; at 33.0 µM 20% | [13]; [17] -25% | [13]; [18] 26% | [14]; at 1.2 µM -11% | [14]; at 3.7 µM -14% | [14]; at 11.0 µM -14% | [15]; [17] -6% | [16]; at 1.2 µM -33% | [16]; at 3.7 µM -11% | [16]; [17] 8% | [16]; at 11.0 µM -16% | [1]; at 1.2 µM -50% | [1]; at 3.7 µM -51% | [1]; at 11.0 µM -24% | [1]; at 33.0 µM 58% | [2]; at 1.2 µM -51% | [2]; at 3.7 µM -37% | [2]; at 11.0 µM -27% | [3]; at 1.2 µM -46% | [3]; at 3.7 µM -42% | [3]; at 11.0 µM -8% | [4]; [17] 5% | [5]; at 1.2 µM -21% | [5]; at 3.7 µM -22% | [5]; at 11.0 µM 17%

CC(C)Cc1ncc(CCCN=C(N)N)[nH]c1=O
active: [10]; at 50.0 µM 82.8% | [11]; at 50.0 µM 77.8% | [13]; at 50.0 µM 84.2% | [15]; at 50.0 µM 74.5% | [16]; [18] 91% | [16]; at 50.0 µM 81.8%
inactive: [6]; at 1.2 µM -7% | [6]; at 3.7 µM -10% | [6]; at 11.0 µM -5% | [6]; at 33.0 µM -1% | [6]; at 100.0 µM -5% | [7]; at 1.2 µM 0% | [7]; at 3.7 µM 1% | [7]; at 11.0 µM 4% | [7]; at 33.0 µM 3% | [7]; at 100.0 µM 6% | [8]; at 1.2 µM -2% | [8]; at 3.7 µM -13% | [8]; at 11.0 µM 0% | [8]; at 33.0 µM 9% | [8]; at 100.0 µM 9% | [9]; at 1.2 µM -2% | [9]; at 3.7 µM -5% | [9]; at 11.0 µM -3% | [9]; at 33.0 µM -6% | [9]; at 100.0 µM -6% | [10]; at 1.2 µM -14% | [10]; at 3.7 µM -19% | [10]; [17] -5% | [10]; at 11.0 µM -21% | [10]; at 33.0 µM -20% | [10]; [18] 4% | [10]; at 100.0 µM 2% | [11]; at 1.2 µM -4% | [11]; at 3.7 µM -2% | [11]; [17] 3% | [11]; at 11.0 µM -3% | [11]; at 33.0 µM -5% | [11]; [18] 49% | [11]; at 100.0 µM -3% | [12]; at 1.2 µM 0% | [12]; at 3.7 µM 1% | [12]; at 11.0 µM 15% | [12]; at 33.0 µM 11% | [12]; at 100.0 µM -2% | [13]; [17] 1% | [13]; [18] 38% | [14]; at 1.2 µM -4% | [14]; at 3.7 µM -5% | [14]; at 11.0 µM -13% | [14]; at 33.0 µM -11% | [14]; at 100.0 µM -7% | [15]; [17] -7% | [15]; [18] 38% | [16]; at 1.2 µM -9% | [16]; at 3.7 µM -6% | [16]; [17] -6% | [16]; at 11.0 µM -10% | [16]; at 33.0 µM -14% | [16]; at 100.0 µM -14% | [1]; at 1.2 µM 6% | [1]; at 3.7 µM 12% | [1]; at 11.0 µM 15% | [1]; at 33.0 µM 17% | [1]; at 100.0 µM 14% | [2]; at 1.2 µM -11% | [2]; at 3.7 µM -6% | [2]; at 11.0 µM -6% | [2]; at 33.0 µM -4% | [2]; at 100.0 µM -1% | [3]; at 1.2 µM -13% | [3]; at 3.7 µM -12% | [3]; at 11.0 µM -6% | [3]; at 33.0 µM -3% | [3]; at 100.0 µM -8% | [4]; [17] 2% | [4]; [18] 55% | [4]; at 50.0 µM 33.4% | [5]; at 1.2 µM -7% | [5]; at 3.7 µM -2% | [5]; at 11.0 µM -5% | [5]; at 33.0 µM -8% | [5]; at 100.0 µM -6%
